Several values for one entry are separate records, joined by “and”; a condition that tells them apart may be missing. Equal values may be shown once. The campaign covered roughly 5,500 compounds. About 2,000 (36%) were called active. About 18% were inconclusive and are not listed. No stated cut-off is given here; in the data, active means normalized growth mostly below about 0.91 (no sharp cut-off); inconclusive means no clear call, values can overlap the other calls; inactive means mostly above about 0.92. Some of the results follow.
Test: chemical genetic growth profiling, strain panel (AID 1159580);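 further: tested at 20 µM; growth read once vehicle control cultures reached saturation at 30 °C; 1 = growth at the plate median or of vehicle wells; lower values mean less growth of the strain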
Conditions: S. cerevisiae deletion strains, growth OD

Measured: normalized growth

CC1(C)C(=O)C=C[C@@]2(C)C1CC(=O)[C@]1(C)C2CC[C@@]2(C)[C@H](c3ccoc3)OC(=O)[C@H]3O[C@]321 (some centres undefined)
inactive: locus YAL021C, strain ccr4, active compounds read low 1.02 | locus YAL026C, strain drs2, active compounds read low 0.99 | locus YAL030W, strain snc1, active compounds read low 0.981 | locus YBL061C, strain skt5, active compounds read low 0.975 | locus YBR009C, strain hhf1, active compounds read low 1.04 | locus YBR021W, strain FUR4, active compounds read low 0.992 | locus YBR023C, strain chs3, active compounds read low 0.991 | locus YBR171W, strain sec66, active compounds read low 0.98 | locus YBR229C, strain ROT2, active compounds read low 0.999 | locus YBR231C, strain swc5, active compounds read low 1.03 | locus YBR279W, strain paf1, active compounds read low 1.01 | locus YCL016C, strain dcc1, active compounds read low 0.988 | locus YCL029C, strain bik1, active compounds read low 1.02 | locus YCL061C, strain MRC1, active compounds read low 0.988 | locus YCL069W, strain vba3, active compounds read low 0.977 | locus YCR088W, strain abp1, active compounds read low 0.998 | locus YDL005C, strain med2, active compounds read low 0.977 | locus YDL035C, strain GPR1, active compounds read low 0.99 | locus YDL040C, strain nat1, active compounds read low 0.977 | locus YDL074C, strain BRE1, active compounds read low 0.991 | locus YDL101C, strain DUN1, active compounds read low 1.01 | locus YDL134C, strain PPH21, active compounds read low 1.01 | locus YDL185W, strain tfp1, active compounds read low 1.01 | locus YDL192W, strain arf1, active compounds read low 1.01 | locus YDR001C, strain nth1, active compounds read low 0.992 | locus YDR069C, strain doa4, active compounds read low 0.949 | locus YDR101C, strain arx1, active compounds read low 0.991 | locus YDR137W, strain rgp1, active compounds read low 0.989 | locus YDR150W, strain NUM1, active compounds read low 0.995 | locus YDR159W, strain sac3, active compounds read low 1 | locus YDR162C, strain NBP2, active compounds read low 0.962 | locus YDR195W, strain ref2 1.02 | locus YDR297W, strain sur2, active compounds read low 0.994 | locus YDR318W, strain mcm21, active compounds read low 1.01 | locus YDR334W, strain swr1, active compounds read low 0.988 | locus YDR335W, strain msn5, active compounds read low 0.994 | locus YDR388W, active compounds read low 1.02 | locus YDR392W, strain spt3, active compounds read low 0.925 | locus YDR502C, strain sam2, active compounds read low 1.04 | locus YEL003W, strain gim4, active compounds read low 0.975 | locus YEL037C, strain rad23, active compounds read low 0.989 | locus YEL061C, strain CIN8 (second series), active compounds read low 0.996 | locus YEL061C, strain CIN8, active compounds read low 0.986 | locus YER015W, strain faa2, active compounds read low 0.975 | locus YER016W, strain bim1, active compounds read low 0.966 | locus YER110C, active compounds read low 1.02 | locus YER111C, strain swi4, active compounds read low 0.968 | locus YER155C, strain BEM2 (second series), active compounds read low 1.04 | locus YER155C, strain BEM2, active compounds read low 1 | locus YER167W, strain BCK2, active compounds read low 0.986 | locus YFR010W, strain ubp6, active compounds read low 1.02 | locus YGL078C, strain dbp3, active compounds read low 1.02 | locus YGL086W, strain mad1, active compounds read low 1.01 | locus YGL167C, strain pmr1, active compounds read low 0.992 | locus YGL173C, strain kem1, active compounds read low 1.01 | locus YGL227W, strain vid30, active compounds read low 0.994 | locus YGL240W, strain doc1, active compounds read low 1.06 | locus YGL248W, strain PDE1, active compounds read low 1 | locus YGL253W, strain hxk2, active compounds read low 0.981 | locus YGR135W, strain pre9, active compounds read low 1.05 | locus YGR252W, strain gcn5, active compounds read low 1.09 | locus YHR013C, strain ard1, active compounds read low 0.964 | locus YHR027C, strain rpn1, active compounds read low 0.995 | locus YHR030C, strain SLT2, active compounds read low 0.988 and 0.992 | locus YHR079C, strain IRE1 (second series), active compounds read low 1.01 | locus YHR079C, strain IRE1, active compounds read low 0.987 | locus YHR094C, strain hxt1, active compounds read low 1.02 | locus YHR129C, strain ARP1, active compounds read low 0.988 | locus YHR142W, strain chs7, active compounds read low 0.968 | locus YHR200W, strain rpn10, active compounds read low 1.01 | locus YIL066C, strain RNR3, active compounds read low 0.978 | locus YIL073C, strain SPO22, active compounds read low 1.04 | locus YIL125W, strain kgd1, active compounds read low 0.998 | locus YIR030C, strain dcg1, active compounds read low 1.01 | locus YJL092W, strain hpr5, active compounds read low 0.971 | locus YJL095W, strain BCK1 (second series), active compounds read low 0.976 | locus YJL095W, strain BCK1, active compounds read low 1 and 0.983 | locus YJL115W, strain asf1, active compounds read low 0.983 | locus YJL129C, strain trk1, active compounds read low 0.952 | locus YJL134W, strain LCB3, active compounds read low 0.986 | locus YJL154C, strain vps35, active compounds read low 0.978 | locus YJL164C, strain tpk1, active compounds read low 0.985 | locus YJL166W, strain qcr8, active compounds read low 1 | locus YJL168C, strain set2, active compounds read low 1 | locus YJL187C, strain SWE1 (second series), active compounds read low 1.02 | locus YJR066W, strain TOR1, active compounds read low 0.927 | locus YJR075W, strain HOC1, active compounds read low 0.995 | locus YKL009W, strain mrt4, active compounds read low 1 | locus YKL068W, active compounds read low 1 | locus YKL085W, strain MDH1 (second series), active compounds read low 0.992 | locus YKL085W, strain MDH1, active compounds read low 0.992 | locus YKL160W, strain elf1, active compounds read low 0.976 | locus YKL190W, strain CNB1, active compounds read low 0.997 | locus YKR001C, strain vps1, active compounds read low 1.03 | locus YKR026C, strain gcn3, active compounds read low 0.998 | locus YKR091W, strain srl3, active compounds read low 0.974 | locus YLL001W, strain dnm1, active compounds read low 1 | locus YLL026W, active compounds read low 0.997 | locus YLL041C, strain sdh2, active compounds read low 0.982 | locus YLR027C, strain aat2, active compounds read low 1 | locus YLR039C, strain RIC1, active compounds read low 0.886 | locus YLR058C, strain SHM2, active compounds read low 0.996 | locus YLR102C, strain apc9, active compounds read low 1.01 | locus YLR113W, strain HOG1, active compounds read low 1.01 | locus YLR221C, strain rsa3, active compounds read low 1.04 | locus YLR258W, strain gsy2, active compounds read low 0.976 | locus YLR262C, strain YPT6 (second series), active compounds read low 0.972 | locus YLR262C, strain YPT6, active compounds read low 0.897 | locus YLR268W, strain sec22, active compounds read low 0.982 | locus YLR320W, strain mms22, active compounds read low 1.02 | locus YLR330W, strain CHS5, active compounds read low 0.994 | locus YLR342W, strain FKS1 (second series), active compounds read low 0.982 | locus YLR342W, strain FKS1, active compounds read low 0.98 | locus YLR357W, strain rsc2, active compounds read low 0.941 | locus YLR370C, strain arc18, active compounds read low 0.99 | locus YLR371W, strain rom2, active compounds read low 0.998 | locus YLR384C, strain iki3, active compounds read low 0.987 | locus YLR418C, strain cdc73, active compounds read low 1.04 | locus YML016C, strain PPZ1, active compounds read low 0.984 | locus YML032C, strain rad52, active compounds read low 1.02 | locus YML120C, strain ndi1, active compounds read low 0.988 | locus YML124C, strain tub3, active compounds read low 1.01 | locus YMR058W, strain fet3, active compounds read low 1 | locus YMR078C, strain ctf18, active compounds read low 1.01 | locus YMR125W, strain sto1, active compounds read low 0.973 | locus YMR129W, active compounds read low 0.971 | locus YMR205C, strain PFK2, active compounds read low 1.04 | locus YMR223W, strain ubp8, active compounds read low 1.01 | locus YMR231W, strain pep5, active compounds read low 0.982 | locus YMR307W, strain GAS1, active compounds read low 0.868 | locus YNL067W, strain RPL9B, active compounds read low 1.01 | locus YNL071W, strain lat1, active compounds read low 1 | locus YNL128W, strain TEP1, active compounds read low 0.978 | locus YNL183C, strain NPR1, active compounds read low 0.931 | locus YNL209W, strain ssb2, active compounds read low 0.989 | locus YNL233W, strain BNI4, active compounds read low 0.987 | locus YNL248C, strain rpa49, active compounds read low 0.93 | locus YNL250W, strain rad50, active compounds read low 1.03 | locus YNL271C, strain bni1, active compounds read low 1 | locus YNL298W, strain CLA4, active compounds read low 1.03 | locus YNL307C, strain MCK1, active compounds read low 1 | locus YNL322C, strain KRE1 (second series), active compounds read low 0.958 | locus YNR049C, strain mso1, active compounds read low 0.952 | locus YNR052C, strain pop2, active compounds read low 1.03 | locus YOL006C, strain TOP1, active compounds read low 0.987 | locus YOL012C, strain htz1 1.38 | locus YOL147C, strain pex11, active compounds read low 1.01 | locus YOR001W, strain rrp6, active compounds read low 1 | locus YOR061W, strain CKA2, active compounds read low 0.991 | locus YOR069W, strain VPS5, active compounds read low 0.995 | locus YOR070C, strain gyp1, active compounds read low 0.995 | locus YOR080W, strain dia2, active compounds read low 0.986 | locus YOR083W, strain WHI5, active compounds read low 0.907 | locus YOR106W, strain vam3, active compounds read low 0.955 | locus YOR136W, strain idh2, active compounds read low 1.01 | locus YOR144C, strain elg1, active compounds read low 1.01 | locus YOR184W, strain ser1, active compounds read low 0.974 | locus YOR231W, strain MKK1, active compounds read low 0.983 | locus YOR265W, strain rbl2, active compounds read low 0.984 | locus YOR270C, strain vph1, active compounds read low 0.993 | locus YOR290C, strain snf2, active compounds read low 0.976 | locus YOR316C, strain cot1, active compounds read low 1.01 | locus YPL051W, strain arl3, active compounds read low 1 | locus YPL055C, strain LGE1, active compounds read low 1 | locus YPL078C, strain atp4, active compounds read low 0.976 | locus YPL106C, strain sse1, active compounds read low 0.986 | locus YPL240C, strain hsp82, active compounds read low 0.996 | locus YPL241C, strain CIN2, active compounds read low 0.987 | locus YPL256C, strain CLN2, active compounds read low 0.987 | locus YPR119W, strain clb2, active compounds read low 1.01 | locus YPR141C, strain kar3, active compounds read low 1 | locus YPR163C, strain tif3, active compounds read low 1.01 | locus YPR167C, strain met16, active compounds read low 1.01 | strain wtn01, active compounds read low 1

Reference: PubChem BioAssay AID1159580 (chemical genetic matrix, 2015)
